Compound activity: PubChem BioAssay, National Center for Advancing Translational Sciences (NCATS)
Cruzain inh Det = qHTS Assay for Promiscuous and Specific Inhibitors of Cruzain (with detergent) | Cruzipain (Trypanosoma cruzi), P25779 | purified cruzain, Z-FR-AMC fluorescence, 0.01% Triton | Potency, µM, hits mostly inhibitors | 200,000 tested, 0.43% active | AID 1478, 2009; further: nearly all actives have a fitted effect of over 40% in size
Target sequence (P25779 123-467 limits assumed): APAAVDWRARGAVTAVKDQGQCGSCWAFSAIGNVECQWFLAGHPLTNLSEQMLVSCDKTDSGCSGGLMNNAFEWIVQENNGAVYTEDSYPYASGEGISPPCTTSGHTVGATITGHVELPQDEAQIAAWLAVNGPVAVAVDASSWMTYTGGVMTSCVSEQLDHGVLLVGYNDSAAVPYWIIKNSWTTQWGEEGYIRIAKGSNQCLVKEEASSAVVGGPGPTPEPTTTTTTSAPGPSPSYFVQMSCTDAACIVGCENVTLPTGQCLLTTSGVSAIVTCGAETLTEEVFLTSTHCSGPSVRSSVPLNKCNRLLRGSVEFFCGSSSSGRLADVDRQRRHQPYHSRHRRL
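Sodium acetate buffer (100 mM, pH 5.5) containing 5 mM DTT and 0.01% Triton X-100 hosted 1.5 nM cruzain and test compound for 15 min at room temperature. Cleavage of 2 uM Z-FR-AMC was then tracked by fluorescence.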
Cruzain noTriton = qHTS Assay for Promiscuous and Specific Inhibitors of Cruzain (without detergent) | Cruzipain (Trypanosoma cruzi), P25779 | purified cruzain, Z-FR-AMC fluorescence, no detergent | Potency, µM, hits mostly inhibitors | 200,000 tested, 2.3% active | AID 1476, 2009; further: nearly all actives have a fitted effect of over 40% in size
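Detergent-free condition (0.00005% Triton X-100) in acetate buffer pH 5.5 with DTT. 1.5 nM enzyme and compound were pre-mixed 15 min, then 2 uM Z-FR-AMC substrate added; reaction progress from fluorescence change between first and third reads (60 s).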
Hits are given with their value; n = inactive; u = inconclusive; ! = not confirmed by another sample. A selection: hits, their analogues and other compounds. The true share with any hit is near 2.6%. The call rests on the fitted dose curve; in most records, active means well fitted curve in the direction sought with a large enough effect; inconclusive means small, poorly fitted or top-dose-only effect, or another doubt; inactive means no such curve, though single readings can be large; an effect the other way counts as inactive or inconclusive.

SMILES	Cruzain inh Det	Cruzain noTriton
COc1cc(OC)c(NC(=O)c2cn(C3CCCC3)c(=O)c3c2c2ccccc2n3C)cc1Cl	n	n
CCC(=O)N1CCc2cc(S(=O)(=O)CCC(=O)N3CCN(c4ccccc4Cl)CC3)ccc21	n	n
CCCN(C(=O)c1coc(=O)c2ccccc12)c1ccccc1C	n	n
Cc1cc(C(=O)NC2=NCCS2)cs1	n	n
COc1cc(SC#N)ccc1N=Cc1c(C)[nH]n(-c2ccc(C)c(C)c2)c1=O	n	n
N=C(N)SCc1ccc(Cl)c2ccccc12 (tested in a mixture with another compound)	n	n
COc1ccc(OC)c(NC(=O)CSc2ccnc(=O)[nH]2)c1	n	n
COc1ccccc1CNc1ccc(-c2nc(C(C)C)no2)cc1[N+](=O)[O-]	n	u
Cc1nn2c(N)c(C#N)cnc2c1-c1ccc(Cl)cc1	n	25µM
Cc1ccc(C(=O)c2cn(Cc3cc(C)ccc3C)c3nc(C)ccc3c2=O)cc1	n	n
N#Cc1c(Sc2ncc(C(F)(F)F)cc2Cl)nsc1C/C=N\OCc1ccccc1Br	n	7.94µM
O=S(=O)(c1ccccc1)N1CCC[C@@]2(CCN(c3ccccc3)C2)C1	n	16µM
CCc1ccccc1NC(=O)CSc1nnc(-c2cc(OC)c(OC)c(OC)c2)o1	n	n
CC(C)NC(=O)c1ccccc1NC(=O)/C=C/c1ccc([N+](=O)[O-])cc1	n	n
Fc1ccc(NCc2cccn2-c2nnc(N3CCOCC3)s2)cc1	n	n
COC(=O)c1cc(=O)n(CCc2ccc(OC)cc2)c(=Nc2ccc(F)c(Cl)c2)s1	n	n
CCCCC(CC)CNC(=O)c1ccc2c(=O)n(Cc3ccc(OC)cc3)c(=O)[nH]c2c1 (stereo not given)	n	n
CCn1c(NC(=O)C2CCCCC2)nc2ccccc21	n	n
O=C(O)Cc1sc(N/N=C\c2ccccc2)nc1-c1ccccc1	n	u
C=Cn1ccnc1P(=S)(c1ccc(N(C)C)cc1)c1nccn1C=C	n	u
O=C(NCc1ccco1)c1ccc2c(=O)n(CCC3=CCCCC3)c(=O)[nH]c2c1	n	16µM
Cc1sc(NC(=O)CN2CCOCC2)nc1-c1ccc2c(c1)CCN2S(=O)(=O)c1ccccc1	n	u
CN(Cc1ccccc1)c1ccc(-c2nc(-c3ccncc3)no2)cc1[N+](=O)[O-]	n	n
CCc1ccc(C2=C(C)C(N3CCC(C(=O)Nc4ccc(F)cc4)CC3)=NS2(=O)=O)cc1	n	u
COc1cc(OC)c2c(=O)c(-c3ccccc3)coc2c1	n	n
SMILES	Cruzain inh Det	Cruzain noTriton
Cn1cccc1C(=O)N1CCC[C@@]2(CCN(C(=O)Nc3cccc(F)c3)C2)C1	n	n
CCOC(=O)/C=c1\s/c(=C\c2ccc(C(F)(F)F)cc2)c(=O)n1CC(=O)NCc1ccco1	n	u
Cc1ccc(C(=O)NC(=S)Nc2ccc(NC(=O)c3cccs3)cc2)cc1[N+](=O)[O-]	n	10µM
CSSC	n	n
CCOC(=O)c1c(NC(=S)Nc2cccc(C)c2)sc2c1CC(C)(C)SC2	n	20µM
NC(=S)N/N=C/c1ccc(-c2cc(Cl)cc(Cl)c2)o1	4.47µM	10µM
COC(=O)c1ccc(C(/C=C/[C@@H](C)C(=O)N(C)C)NC(=O)OCc2ccccc2)cc1 (stereo not given in full)	n	n
Cn1cc(/C=C2/SC(=O)N(CC(=O)Nc3ccc4c(c3)OCO4)C2=O)c2ccccc21	n	25µM
COc1ccccc1C(=O)Nc1nc2nc(C)c(Cc3ccccc3)c(=O)n2[nH]1	n	n
CCN(CC)C(=S)SSC(=S)N(CC)CC	16µM!	7.9µM!
CC(C)Oc1ccc(Br)cc1/C=N\NC(N)=S	0.25µM	0.032µM
COc1ccc(-c2nn3c(-c4ccc(F)cc4)nnc3s2)cc1	n	u
Cc1ccc(NC(=O)N2CC3CCCN3c3ccccc32)cc1Cl (stereo not given)	n	31.6µM
COc1ccc(-c2nn(C)c3sc(C(=O)Nc4cc(OC)c(OC)c(OC)c4)cc23)cc1OC	n	u
Cc1ccc(-c2nnn(CC(=O)N3CCN(c4nc5ccccc5s4)CC3)n2)cc1	n	10µM
Cc1ccccc1OCC(=O)Nc1sc(C(=O)Nc2cccc(C)c2C)c(C)c1C#N	n	7.94µM
CC(C)n1nc(C(=O)Nc2nnc(SCc3c(Cl)cccc3Cl)s2)c2ccccc2c1=O	n	13µM
